From PubChem BioAssay
Only some compounds are listed: those with a hit (about 2.8% of all), similar ones and a draw of the others.
Peg3 prom inh: Peg3 promoter activity inhibition; HeLa PEG-Prom luciferase reporter, luminescence, overnight; actives 1.7% (n = 360,000); inhibition, % at 20 µM;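 active = inhibition of at least 50% at 20 µM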
HIF-2a inh: inhibitors of HIF-2a; 786-0 RCC cells HIF-2a reporter, luciferase luminescence, overnight; inhibition, % at 18.8 µM; actives 0.72% (n = 360,000); AID 624352;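 active = inhibition of the luminescence signal of 40% or more relative to plate controls, in a single-dose primary screen at 18.75 µM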
MITF TRPM1 inh: inhibitors of MITF-driven TRPM1 promoter in melanoma cells; SK-MEL-5 TRPM1 promoter luciferase, 24 h; inhibition, % at 12.5 µM; actives 0.83% (n = 330,000);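 active = mean inhibition across replicates of 60% or more, whatever share of single replicates reaches that level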
Shn3 3UTR inh: inhibitors of Schnurri-3 3'UTR reporter in osteoblasts. Clone20 osteoblast Shn3 3'UTR firefly luciferase, 24 h. inhibition, % at 12.5 µM. actives 0.52% (n = 360,000). AID 588674;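 active = mean inhibition of at least 75% with every replicate also reaching 75%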;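 note: 0% = median of neutral control wells and 100% = pilot-screen positive control compound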
KKLEB tox: CF airway cell cytotoxicity counter-screen; AID 602141; activity change (cytotoxicity), % at 5 µM; actives 0.36% (n = 360,000); KKLEB CF airway cells viability, ATPlite luminescence, overnight; active compounds read low; cells stimulated with P. aeruginosa culture filtrate;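 active = corrected activity change at or below -50% at 5 µM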
CF NFkB inh: inhibitors of cystic fibrosis induced NF-kB | actives 0.86% (n = 360,000) | KKLEB NF-kB-GFP reporter, PAF-induced, GFP fluorescence overnight | inhibition, % at 5 µM;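 active = at least 50% inhibition at 5 µM, scaled per plate between neutral and stimulator controls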;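 note: PAF is a Pseudomonas aeruginosa culture filtrate used as stimulus; plate controls were PAF-stimulated DMSO wells for no effect and unstimulated DMSO wells for full effect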
Starred values were filed as active, the others as inactive; · = no result shown.

SMILES	Peg3 prom inh	HIF-2a inh	MITF TRPM1 inh	Shn3 3UTR inh	KKLEB tox	CF NFkB inh
COc1ccc(-c2nc3ccc(C)cn3c2NCc2ccccc2)cc1SC1CCCCC1	32.8	-28.5	-8.1	97.5*	-13.5	21.2
Oc1c(C(Nc2nc3ccccc3s2)c2ccco2)ccc2cccnc12 (stereo not given)	-66.8	-230.8	32.7	75.4	-20.4	-41.0
Cc1cc(C)nc(SC2=CS(=O)(=O)c3ccccc32)n1	33.9	-3.7	7.4	31.8	-4.4	29.8
CNC(=O)C1Cc2ccccc2CN1S(=O)(=O)c1cccs1 (stereo not given)	51.4*	1.7	9.8	5.0	3.2	-9.9
COc1ccc(CCC(=O)NCC(=O)OCc2ccccc2)cc1	-1.3	9.9	-3.5	7.0	11.0	-4.9
Cc1cc(C)c(NC(=O)CNC(=O)c2ccccc2OCc2c(C)noc2C)c(C)c1	9.6	8.9	1.5	-4.6	3.8	9.2
CC(C)c1ccc(CN2C(=O)NC3(CCCCCC3)C2=O)cc1	14.9	20.1	-2.5	-13.8	-0.4	3.7
C=CCN1C(=O)/C(=C\c2ccc(Oc3nc(N4CCOCC4)nc(N4CCOCC4)n3)c(OC)c2)SC1=S	11.9	9.4	11.4	9.8	8.8	1.4
COc1ccc(C(=O)C(CN2CCOCC2)c2ccccc2)cc1F (stereo not given)	95.2*	30.6	54.1	32.6	-35.1	36.1
COC(=O)C1(C(=O)OC)C(C(=O)c2ccccc2)C1c1ccccc1 (stereo not given)	-0.6	4.8	0.0	11.3	4.9	9.1
Cc1cc2ccccn2c1C(=O)c1ccc([N+](=O)[O-])o1	98.9*	37.6	36.4	61.6	-21.4	30.0
COc1ccc(CCNC(=O)c2nnn(-c3ccccc3OC)c2N)cc1OC	-2.3	-6.4	-9.3	13.3	4.4	-11.9
O=C1C(Cl)=C(NCc2cccnc2)C(=O)c2ccccc21	1.8	13.7	97.7*	-8.9	-6.4	37.4
CCCCn1c(N)c(N(CCC(C)C)C(=O)C2CCCO2)c(=O)[nH]c1=O (stereo not given)	-3.3	6.7	5.2	-31.8	16.7	-20.6
COc1cc(-c2noc(C)c2C#Cc2ccc(N)cc2)cc(OC)c1OC	-66.5	-46.6	20.2	-5.3	-21.3	51.7*
O=C(c1ccco1)N1CCN(c2ncnc3scc(-c4cccs4)c23)CC1	53.4*	-0.5	16.4	39.2	-3.7	26.1
COCCn1c(=NC(=O)c2ccc(S(=O)(=O)N3CCc4ccccc4C3)cc2)sc2cc(OC)ccc21	12.5	10.4	11.2	1.8	-68.9*	55.3*
O=C1c2cccc3cccc(c23)C(=O)N1c1ccccn1	-13.3	8.9	0.6	15.6	2.0	-12.1
Cc1cc(NC(=O)CSc2nc3c([nH]c4ccccc43)c(=O)n2-c2cccc(C(F)(F)F)c2)no1	23.9	21.4	29.9	30.8	-21.3	31.3
COc1cccc(-n2c(=O)n(Cc3ccccc3)c(=O)c3[nH]cnc32)c1C	9.6	14.0	4.0	-5.1	-2.2	20.7
Clc1ccc2ccc3cccnc3c2n1	-23.7	-27.6	-4.7	36.0	-4.1	-26.6
NC(COCc1ccccc1)c1csc(NC(=O)Nc2cccc(Cl)c2)n1 (stereo not given)	95.7*	5.4	·	6.3	-32.2	17.0
COc1ccccc1/C=C/C(=O)/C=C/c1ccccc1O	100.5*	-12.1	66.0*	-12.4	-12.7	-6.7
CN1\C(=C/C=C/C=C/C=[N+](C)C)C(C)(C)c2ccccc21	32.5	5.2	59.0	89.4*	17.1	-4.9
CNc1c(NS(=O)(=O)c2ccc(C3CCCCC3)cc2)c(=O)oc2ccccc12	15.0	11.8	-3.0	9.6	4.5	3.0
COc1ccc(C)cc1S(=O)(=O)N(C)CC(=O)N1CCCCCC1	74.8*	6.7	-4.3	5.5	6.2	-6.7
Cn1nc(C(C)(C)C)cc1C(=O)NCc1ccc2c(c1)OCO2	15.0	13.8	15.5	90.1*	13.2	-25.3
COc1ccc(N/N=C/c2c(C(=O)O)ccc3ccccc23)cc1	37.6	-91.4	·	92.9*	-12.8	12.6
